Screens: PubChem, National Center for Advancing Translational Sciences (NCATS)
KB-3-1 cytotox – KB-3-1 parental cell cytotoxicity | KB-3-1 viability, CellTiter-Glo ATP luminescence, 72 h | Potency, µM (doses to about 46.1 µM), usual class: cytotoxic | actives 1.4% (n = 400,000) | AID 1347075; further: nearly all actives have a fitted effect of over 60% in size
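72 h, 37 °C compound treatment of KB-3-1 parental cells; CellTiter-Glo added, 10 min, luminescence read. Data corrected against DMSO-only plates and normalized before curve fitting.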
DT40 TDP1 no CPT – qHTS for Inhibitors of human tyrosyl-DNA phosphodiesterase 1 (TDP1): qHTS in cells in absence of CPT | actives 15% (n = 420,000) | AID 686978, 2013 | DT40 Tdp1-/- hTDP1 cells, no CPT, ATP luminescence, 48 h | Potency, µM (highest dose often 46.2 µM), most hits filed as inhibitors; further: nearly all actives have a fitted effect of over 55% in size
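A cellular qHTS used chicken DT40 cells lacking endogenous Tdp1 but carrying stably transfected human TDP1. Compounds were applied without camptothecin, and cell growth kinetics were judged by ATP-dependent luminescence after ≥48 hr.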
TDP1 cell CPT – growth inhibition of DT40 Tdp1-/-;hTDP1 cells with camptothecin (screen for TDP1 inhibitors); chicken DT40 Tdp1-/-;hTDP1 cells + 20 nM CPT, ATP luminescence, 48 h; Potency, µM (doses to about 46.2 µM), usual class: inhibitors; actives 12% (n = 420,000); AID 686979; further: nearly all actives have a fitted effect of over 55% in size
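Cell growth measured by CellTiter-Glo luminescence after a minimum 48 h, 37 C compound exposure with 20 nM CPT in Tdp1-knockout DT40 cells stably expressing hTDP1, seeded 400/well; qHTS titration format.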
HT1080NT lethal – kills 2HG-producing HT-1080-NT fibrosarcoma cells; HT-1080-NT fibrosarcoma viability, CellTiter-Glo ATP luminescence, 48 h; Potency, µM (titrated, usually from 46.1 µM), usual class: cytotoxic; actives 1.6% (n = 360,000); AID 686970;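 further: NT is the 2HG producing partner of a matched IDH1 knockdown line; nearly all actives have a fitted effect of over 55% in size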
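750 cells/well, RPMI + 5% FBS; 2 h settle, compound pin-transfer, 48 h at 37 degrees C. CellTiter-Glo 10 min RT, luminescence. Normalized to DMSO and media-only wells.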
KB-V1 cytotox – KB-V1 MDR subline cytotoxicity. KB-V1 MDR cells viability, CellTiter-Glo, 72 h. Potency, µM (highest dose often 46.1 µM), usual class: cytotoxic. actives 3.4% (n = 400,000). AID 1347076; further: nearly all actives have a fitted effect of over 60% in size
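Cytotoxicity via CellTiter-Glo luminescence after 72 h compound exposure at 37 degrees C. Cells: drug-selected KB-V1 line, DMEM phenol-red free plus 10% FBS. Compounds tested at multiple concentrations; normalized data fitted to concentration-effect curves.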
HT1080 IDH1KD tx – kills HT-1080 cells with IDH1 knockdown; HT-1080 IDH1 knockdown viability, ATP luminescence, 48 h; Potency, µM (doses to about 46.1 µM), usual class: cytotoxic; actives 2% (n = 360,000); AID 686971
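After a 2 h attachment period, IDH1KD HT-1080 cells took pin-transferred compound for 48 h at 37 °C; ATP-based luminescence after 10 min room-temperature reagent incubation reported viability.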
A number is an active result; - = inactive; ? = inconclusive; . = no result shown; [ ] = remark or other dose. In the library only some 19% were active in any assay of this set; here they are far more common. The call rests on the fitted dose curve; in most records, active means well fitted curve in the direction sought with a large enough effect; inconclusive means small, poorly fitted or top-dose-only effect, or another doubt; inactive means no such curve, though single readings can be large; an effect the other way counts as inactive or inconclusive.

SMILES	KB-3-1 cytotox	DT40 TDP1 no CPT	TDP1 cell CPT	HT1080NT lethal	KB-V1 cytotox	HT1080 IDH1KD tx
Cc1cccc(NC(=O)c2nc[nH]c2C(=O)N2CCN(C(=O)OC(C)(C)C)CC2)c1	-	?	21µM	-	-	-
O=C(NC1CCCC1)C1CCCN(S(=O)(=O)c2cccc3cccnc23)C1 (configuration not stated)	-	-	?	-	-	-
Nc1ccc(CC(N)c2csc(Nc3nncc4ccccc34)n2)cc1 (configuration not stated)	?	?	?	?	23µM	-
C=C(C(=O)c1ccccc1)C(C)CC(=O)c1ccccc1 (configuration not stated)	-	15µM	23µM	-	-	21µM
COc1ccnc(Oc2cccc(C(F)(F)F)c2)c1C(=O)N/C=N/OCc1ccccc1F	-	21µM	?	-	?	?
COCC(=O)N1C[C@H]2CON(C)[C@H]2C[C@H]1c1ccc(N2CCCCC2)cc1	-	-	-	-	-	-
CCN(CC)C1=N/C(=C\c2ccc(OC)cc2)C(=O)N1c1ccccc1	-	?	-	-	8.2µM	-
Cc1cc(C)n(-c2nnc3n2N=C(c2c[nH]c4ccccc24)CS3)n1	7.31µM	14.6µM	20.6µM	?	?	14.6µM
Cn1c(=O)c2c(-c3ccccc3)n(CCCO)cc2n(C)c1=O	-	-	-	.	-	.
COc1ccc(NC(=O)c2c(NC(=O)COc3ccccc3)sc3c2CCCCC3)cc1	-	-	-	.	-	.
Cc1nn(-c2nc3ccccc3[nH]2)c(N)c1-c1ccccc1	-	16.4µM	?	?	?	?
CCOc1ccc(NC(=O)CC2C(=O)N(c3ccccc3)C(=O)N2CCc2sccc2C)cc1 (configuration not stated)	?	18µM	15µM	.	?	.
O=C(c1ccc(Cl)cc1)c1c[nH]c(C(=O)NNc2cccc(Cl)n2)c1	-	?	-	23µM	-	?
CCOC(=O)N1CCN(S(=O)(=O)N2CCCC(C(=O)NCc3ccc(OC)cc3)C2)CC1 (configuration not stated)	-	-	-	-	-	-
CC(C)C(=O)Nc1ccc(NC(=O)c2ccc([N+](=O)[O-])cc2Cl)cc1	-	18µM	?	-	?	-
CCCOC(=O)C(=O)NNc1ccccc1	?	-	-	3.7µM	-	5.2µM
CN(CC(=O)Nc1ccc(F)cc1)C(=O)COc1ccc(C(=O)c2ccccc2)cc1	-	21µM	?	-	-	-
Cc1cc(S(=O)(=O)Nc2ccc(N(C)C)cc2)c(C)s1	-	?	?	-	16.4µM	-
O=C(CSc1ncc(-c2ccccc2)nn1)NCc1ccco1	-	-	-	-	-	-
Cc1ccc(NC(=O)CSc2nccn2-c2ccccc2)cc1	-	?	?	.	-	.
Fc1ccc(-c2cn3cc(Cc4ccc(Cl)cc4)sc3n2)cc1	?	-	-	.	-	.
Cc1ccc(-c2nc(NC(=O)CSc3nnnn3-c3ccccc3)ns2)cc1	-	-	-	-	-	-
COCCn1c(=O)c(-c2cc(F)cc(F)c2)nc2cnc(OCc3ccccc3)nc21	.	-	-	.	.	.
Nc1c(C(=O)NCc2ccco2)c2nc3ccccc3nc2n1CCc1ccccc1F	?	?	16.4µM	-	?	-
Cc1ccc(-c2csc3nc4c5ccccc5c(NCCCN(C)C)nn4c(=O)c23)cc1	?	18.4µM	?	-	-	-
SMILES	KB-3-1 cytotox	DT40 TDP1 no CPT	TDP1 cell CPT	HT1080NT lethal	KB-V1 cytotox	HT1080 IDH1KD tx
O=C(CC(C(=O)O)n1ccnc1)c1ccc(Cl)cc1 (configuration not stated)	-	7.1µM	7.1µM	.	-	.
CCc1nnc(NC(=O)C2CCCCN2S(=O)(=O)c2ccccc2)s1 (configuration not stated)	-	-	-	-	?	-
O=C(CN1CCN(Cc2ccc(Cl)cc2)C1=O)NCCCN1CCOCC1	-	-	-	-	-	-
Nc1ccn([C@@H]2O[C@H](CNS(=O)(=O)c3cc4ccccc4s3)[C@@H](O)[C@H]2O)c(=O)n1	-	-	-	?	-	-
O=C(C[n+]1cccc2ccccc21)c1ccccc1	-	-	-	-	-	-
Cc1nn(-c2ccccc2)c2sc(C(=O)Nc3cccc(Cl)c3)cc12	-	23µM	?	.	?	.
O=C(c1cc(=O)[nH]c2ccccc12)N1CCN(Cc2ccc3c(c2)OCO3)CC1	-	-	-	-	-	-
CSc1ncc(CN2CCc3c([nH]c4ccccc34)C2c2cccc(C)n2)cn1 (configuration not stated)	-	26µM	?	-	-	-
O=C(Nc1cccc(-c2cccc(Cl)c2)c1)C1CCN(Cc2ccon2)CC1	?	29µM	13µM	?	-	?
O=C1Nc2ccc(Br)cc2C12NNc1ccccc1O2 (configuration not stated)	?	18µM	?	-	-	?
COc1c(C)cc(C(=O)C2CCCN(C(=O)c3snnc3C)C2)cc1C (configuration not stated)	-	-	-	-	-	-
c1ccc(Cn2c(-c3ccccc3)nc3nc4ccccc4nc32)cc1	-	23µM	21µM	-	?	-
CCC(CC)C(=O)Nc1nnc(S(=O)(=O)N2CCCC2)s1	-	-	-	-	-	-
CCS(=O)(=O)c1ncc(Cl)c(C(=O)Nc2ccc(S(=O)(=O)N3CCC(C)CC3)cc2)n1	?	2.59µM	1.84µM	2.91µM	10.3µM	3.66µM
CCOC(=O)c1cc2c(=O)n3ccccc3nc2n(CC2CCCO2)c1=NC(=O)/C=C/c1ccccc1 (configuration not stated)	?	15µM	?	-	?	-
COc1ccccc1-c1nnc(SCC(=O)c2ccc(Cl)cc2)n1-c1ccccc1	-	.	.	.	?	.
CC1CCN(C(=O)c2ccc(CSc3nc4ccncc4n3Cc3ccc(F)cc3)cc2)CC1	?	?	23.1µM	-	-	-
CC(C)(C)S(=O)(=O)N1Cc2ccc(CO)cc2[C@H]1CCO	-	-	-	-	-	-
CS(=O)(=O)c1[nH]nc(-c2ccccc2Cl)c1C#N	-	-	-	-	-	-
CCOC(=O)N1CCc2c(sc(NCc3sccc3C)c2C(=O)Nc2ccc(OC)cc2OC)C1	-	?	?	.	-	.
